Measured values taken from PubChem BioAssay AID602314 (ICCB-Longwood Screening Facility, Harvard Medical School, 2012).
The campaign covered roughly 84,000 compounds. About 110 (0.13%) were called active. No stated cut-off is given here; in the data, active means inhibition above about 30% (passing the limit was not always enough); inactive means the rest. Only a selection was taken, and actives are over-represented in it overall.

These molecules were tested on MgrA (MarR family transcriptional regulator), Staphylococcus aureus Newman (assay: modulators of MgrA DNA binding – biochemical, S. aureus Newman, fluorescence polarization, primary screen (AID 602314;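 further: 0% = protein plus DNA without compound and 100% = DNA alone without protein; higher means less MgrA bound to DNA so lower polarization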)). Settings: hits give high values, concentration not given here.

inhibition, inactive:
N#CCc1ccc(OCc2ccc(Cl)c(Cl)c2)cc1 -1.9%
CC(C)C(=O)N=C1SC2CS(=O)(=O)CC2N1CCc1ccccc1 (configuration not stated) 0.45%
CC(NC(=S)Nc1ccc(S(N)(=O)=O)cc1)c1ccc2c(c1)OCO2 (configuration not stated) 0.45%
Cc1nc2onc(OCC(=O)OCc3ccccc3)c2c(C)c1C 0.6%
CCOC(=O)c1cccn1-c1ncc(C(F)(F)F)cc1Cl -1.2%
O=C(O)CNC(=O)c1ccc(Cl)c(Cl)c1 -1.25%
O=c1oc(Nc2ccc(C(F)(F)F)cc2)nc2ccccc12 0.2%
Cc1ccc(NC2SC(=O)NC2=O)cc1 (configuration not stated) 1.7%
CCOC(=O)c1ccc(NC(=O)CC2C(=O)N(c3ccc(F)cc3)C(=O)N2Cc2cccs2)cc1 (configuration not stated) -1.9%
O=c1[nH]c(O)c(C=NCCCn2ccnc2)c(=O)[nH]1 5.6%
O=C(Nc1ccccc1-c1nc2ccccc2[nH]1)c1ccccc1Br -2.6%
CC(=O)Nc1ccc(-c2nnc(-c3ccco3)o2)cc1 -3.3%
CS(=O)(=O)c1nc2ccccc2[nH]1 -4.3%
CN(C)c1ncnc2nc[nH]c12 0.75%
O=c1c2c3c(sc2ncn1Cc1nn[nH]n1)CCCC3 -0.2%
CC(C)(C)c1ccc(NC(=O)COC(=O)c2ccc(F)cc2F)cc1 4.8%
COc1ccc(Nc2nc(Cl)nc(NCCN3CCOCC3)n2)c(OC)c1 0.3%
Cc1nc2ccc(C(=O)OCCC(F)(F)F)cc2[nH]1 -0.25%
Cc1ccc2c(c1)NC(c1cc(Cl)cc(Cl)c1O)c1cccn1-2 (configuration not stated) 0.6%
NCC1(N2CCCCC2)CCCCC1 -1.35%
O=C(O)CCc1nn2c(=O)c3ccccc3nc2s1 -0.2%
CCn1c(=O)c2ccccc2n(CC(=O)c2ccc(C)cc2)c1=O -1.25%
c1ccc(NC2CCCCC2)cc1 -1.2%
COc1ccccc1Nc1n[nH]c(=S)n1C(=O)c1cccs1 2.9%
COCCn1c(N)cc(=O)[nH]c1=S 0.65%
CCOc1cc2c(cc1/C=C(\C#N)c1ccc(C(F)(F)F)cc1)OCO2 1.15%
Cc1ccc(C(=O)OCC2OC(C#N)CC2OC(=O)c2ccc(C)cc2)cc1 (configuration not stated) -3.65%
